GLS inhibitor = qHTS for Inhibitors of Glutaminase (GLS); Potency, µM (highest dose often 45.5 µM), for the others: at the top dose activity change, negative = inhibition, hits mostly inhibitors; GLS enzymatic activity, qHTS titration; actives 0.21% (n = 410,000); Glutaminase kidney isoform, mitochondrial (Homo sapiens), O94925; AID 624170, 2012; note: % is set by controls: 0 for no effect and ±100 for the full control effect
Target sequence (O94925 whole entry, looked up, canonical isoform): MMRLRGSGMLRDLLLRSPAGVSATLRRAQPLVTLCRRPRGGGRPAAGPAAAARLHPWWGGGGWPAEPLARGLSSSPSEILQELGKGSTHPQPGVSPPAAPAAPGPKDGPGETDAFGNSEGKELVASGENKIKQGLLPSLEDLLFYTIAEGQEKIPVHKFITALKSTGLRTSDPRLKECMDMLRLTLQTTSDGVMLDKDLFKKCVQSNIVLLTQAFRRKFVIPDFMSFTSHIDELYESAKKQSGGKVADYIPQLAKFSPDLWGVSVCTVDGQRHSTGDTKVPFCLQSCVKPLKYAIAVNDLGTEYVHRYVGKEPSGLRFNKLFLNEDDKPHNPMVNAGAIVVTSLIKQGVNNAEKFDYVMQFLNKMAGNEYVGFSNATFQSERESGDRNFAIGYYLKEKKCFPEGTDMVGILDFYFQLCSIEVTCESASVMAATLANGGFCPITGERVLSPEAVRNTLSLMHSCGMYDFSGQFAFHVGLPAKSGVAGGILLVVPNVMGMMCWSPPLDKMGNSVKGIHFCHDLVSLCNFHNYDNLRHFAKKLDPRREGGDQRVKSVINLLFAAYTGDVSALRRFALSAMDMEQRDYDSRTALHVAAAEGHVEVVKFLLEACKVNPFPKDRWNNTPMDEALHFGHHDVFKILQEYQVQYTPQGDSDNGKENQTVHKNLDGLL
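hKGA in 45 mM KH2PO4 pH 8.2, 0.02% Tween-20 with pin-transferred compounds; 1 mM L-glutamine (stock) plus glutamate oxidase/HRP/Amplex Red coupling added. Fluorescence read initially and after 30 min at RT.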
BAZ2B block = qHTS Assay for Inhibitors of BAZ2B. AlphaScreen BAZ2B-H3K14Ac peptide displacement. AID 504333, 2011. Bromodomain adjacent to zinc finger domain protein 2B (Homo sapiens), Q9UIF8. actives 4.4% (n = 360,000). Potency, µM (doses to about 114 µM), without a hit: at the highest dose activity change, negative = inhibition, actives largely listed as inhibitors; note: % is set by controls: 0 for no effect and ±100 for the full control effect; nearly all actives have a fitted effect of over 60% in size
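Multi-concentration screen (max 110 uM) measuring displacement of acetylated histone H3 peptide from BAZ2B by AlphaScreen, using 50 nM protein, 50 nM peptide and 10 ug/mL streptavidin donor plus Ni-chelate acceptor beads.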
HP1b chromo inh = HTS for Inhibitors of HP1-beta Chromodomain Interactions with Methylated Histone Tails | Chromobox protein homolog 1 (Homo sapiens), P83916 | AlphaScreen HP1-beta / biotin-H3K9me3 peptide binding | Potency, µM (series often up to 114 µM), for inactives: at the top dose activity change, negative = inhibition, usual class: inhibitors | actives 0.56% (n = 390,000); note: nearly all actives have a fitted effect of over 70% in size
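AlphaScreen: HP1-beta (50 nM) preformed 30 min with biotin-H3(1-18)K9me3 peptide (50 nM) in PBS pH 7.4, 0.01% Tween-20. Compound added for 30 min at RT, then streptavidin donor/nickel chelate acceptor beads (10 ug/mL) for 30 min.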
G9a block = qHTS Assay for Inhibitors of Histone Lysine Methyltransferase G9a. Histone-lysine N-methyltransferase EHMT2 (Homo sapiens), Q96KQ7. G9a H3K9 monomethylation, AlphaScreen, 2 h. Potency, µM (doses to about 102 µM), inactives show top-dose activity, negative = inhibition, usual class: inhibitors. actives 8.8% (n = 350,000). AID 504332, 2011; note: % is set by controls: 0 for no effect and ±100 for the full control effect; nearly all actives have a fitted effect of over 75% in size
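Enzyme 20 nM + cpd, 15 min RT; add b-H3K9 pep 500 nM / SAM 20 uM; 2 h RT; anti-H3K9me1 Ab 0.5 ug/mL + SA donor / anti-rabbit acceptor beads 20 ug/mL each, 10 min; AlphaScreen read.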
JMJD2A Tudor inh = qHTS Assay for Inhibitors of JMJD2A-Tudor Domain; Lysine-specific demethylase 4A (Homo sapiens), O75164; AlphaScreen JMJD2A-Tudor / H3K4me3 peptide binding; Potency, µM (doses to about 114 µM), without a hit: at the highest dose activity change, negative = inhibition, hits mostly inhibitors; actives 4.4% (n = 390,000); note: % is set by controls: 0 for no effect and ±100 for the full control effect; nearly all actives have a fitted effect of over 50% in size
Starred values were filed as active, the others as inactive; ? = inconclusive; nt = no result shown; [ ] = dose if it differs, or a comment. Most compounds without a hit are left out; they make up all but 10% or so of the library. Calls come from the whole dose curve; as a rule, active = well fitted curve in the direction sought with a large enough effect; inconclusive = small, poorly fitted or top-dose-only effect, or another doubt; inactive = no such curve, though single readings can be large; an effect the other way counts as inactive or inconclusive. Potency is the fitted concentration of half-maximal effect.

SMILES	GLS inhibitor	BAZ2B block	HP1b chromo inh	G9a block	JMJD2A Tudor inh
COc1cc2c(cc1OC)-c1cc(NC3CCCCC3)nc(=O)n1CC2	16.7%	-3.2%	37.8%	?	-17.2%
CC(Oc1ccc(Cl)cc1Cl)C(=O)NC1CCSC1=O (configuration not stated)	-3.8%	10.3%	37.0%	-9.6%[59 µM]	6.0%
COc1ccccc1CNC(=O)c1cnn2c(C(F)F)cc(C)nc12	?	4.0%	13.3%	3.4%[59 µM]	-2.2%
CCOC(=O)Nc1ccc2c(c1)N(C(=O)OCCN(C)C)c1ccccc1CC2	10.2%	-0.4%	27.4%	?	?
COc1ccc(-c2[nH]c(-c3ccc(Cl)cc3)nc2SCC(=O)Nc2nccs2)cc1	-3.9%	-27.2%	21.4%	?	-23.8%
CCNC(=O)N(C)C[C@H]1N[C@@](C)(C(=O)OC)[C@H]2C(=O)N(C)C(=O)[C@@H]12	4.7%	nt	26.7%	nt	89.1µM*
CCOC(=O)c1nnc(-c2ccc(C)cc2)nc1Oc1ccc(Cl)cc1Cl	1.0%	-28.1%	37.4%	?	-4.2%
O=C1c2cccnc2C(=O)N1CNc1ccc(Cl)cc1	7.9%	56.2µM*	25.9%	?	-0.7%
CCN1C(=O)[C@H]2[C@@H](c3ccc(Cl)cc3)N3C(=O)CN(Cc4ccccc4)C(=O)[C@@]3(C)[C@H]2C1=O	17.6%	-3.5%	61.3%	nt	-15.0%
CC/C(C)=N\N=C\c1c(O)n(CC)c2cc(C3=NNC(=O)CC3)ccc12	11.7%	-24.5%	16.5%	8.91µM*	-34.4%
O=C(CSc1nc2ccc([N+](=O)[O-])cc2[nH]1)NC1CCCC1	1.1%	-22.1%	33.5%	-27.1%	-1.5%
COc1cc2c(cc1OC)C(/C(C#N)=N\O)=NC(C)(C)C2	2.7%	-2.3%	10.5%	11.2µM*	-16.4%
CCC1(CC)NC(=O)N(CC(=O)Nc2sc3c(c2C(N)=O)CCC3)C1=O	2.2%	50.1µM*	5.4%	-2.1%[12.7 µM]	?
COc1cc(C2C(C(=O)C(C)(C)C)=C(O)C(=O)N2Cc2ccccc2)ccc1O (configuration not stated)	25.0%	?	15.9%	nt	?
Cc1ccccc1NC(=O)c1cn2c(nc3ccccc32)c(C#N)c1C	-6.7%	-0.6%	46.2%	11.0%[12.7 µM]	-15.5%
COc1cc2c(cc1OC)CN(C(=O)/C=C/c1ccc([N+](=O)[O-])cc1)CC2	3.4%	?	0.1%	50.1µM*	-28.7%
CCN(CC)CCNC(=O)CCn1c(=S)[nH]c2cc3c(cc2c1=O)OCO3	-22.1%	12.6%	17.4%	21.4%[12.7 µM]	50.1µM*
CC(Sc1cccc[n+]1[O-])C(=O)Nc1cc(Cl)c(Cl)cc1Cl (configuration not stated)	-12.8%	nt	18.2%	nt	-5.5%
COC(=O)CN(C#N)c1nc(C)cc(C)n1	1.2%	3.8%	-2.8%	7.7%[59 µM]	-13.6%
COc1cc(/C=N/n2cnnc2-n2nc(C)cc2C)cc([N+](=O)[O-])c1O	-3.0%	-28.5%	27.2%	-6.0%[59 µM]	-12.6%
COc1ccccc1C(=O)NCCC(=O)NC1CCC(C)CC1 (configuration not stated)	-3.1%	-1.1%	17.3%	?	-15.5%
CCN(CC)CCNC(=O)C(=O)NCC(c1cccnc1)N1CCN(c2ccc(F)cc2)CC1 (configuration not stated)	15.8%	-1.4%	35.8%	-31.1%[59 µM]	-15.1%
CCN(CC(=O)Nc1c(F)cccc1F)C(=O)CCc1nc2sc3c(c2c(=O)[nH]1)CCCC3	97.9%	50.1µM*	-12.3%	1.6%[0.501 µM]	?
CCOC(=O)c1cn(CC)c2c(ccc3ccccc32)c1=O	-13.1%	110.0%	239.1%	nt	208.2%
COc1cc2c(cc1OC)CN(C(=O)c1cccc([N+](=O)[O-])c1)CC2	?	-11.2%	-9.4%	19.3%[12.7 µM]	50.1µM*
CCOC(=O)n1c(=O)oc2ccc(Cl)cc21	7.9%	4.8%	27.1%	20µM*	28.2µM*

Screens as filed in PubChem.
